# SNCA expr inhib = SNCA gene expression inhibition; HEK-293 SNCA-luciferase knock-in, luminescence, 24 h; Potency, µM (highest dose often 57.2 µM), without a hit: at the highest dose activity change, negative = inhibition, usual class: inhibitors; 140,000 compounds, 0.17% hits;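 further: potency means the concentration at half of the fitted maximal effect; plate controls were DMSO cells for no effect and cell-free wells for full effect; nearly all actives have a fitted effect of over 45% in size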
# IP6K1 inh = IP6K1 kinase inhibition | Q92551 | IP6K1 kinase, ADP-Glo luminescence, 2 h; hits give low values | activity change, % (series mostly up to about 58 µM) | 140,000 compounds, 0.81% hits; in the data active means activity change below about -25%; further: on the % scale 0 is the no-effect control and ±100 the full control effect
# Target sequence (Q92551 whole entry, looked up): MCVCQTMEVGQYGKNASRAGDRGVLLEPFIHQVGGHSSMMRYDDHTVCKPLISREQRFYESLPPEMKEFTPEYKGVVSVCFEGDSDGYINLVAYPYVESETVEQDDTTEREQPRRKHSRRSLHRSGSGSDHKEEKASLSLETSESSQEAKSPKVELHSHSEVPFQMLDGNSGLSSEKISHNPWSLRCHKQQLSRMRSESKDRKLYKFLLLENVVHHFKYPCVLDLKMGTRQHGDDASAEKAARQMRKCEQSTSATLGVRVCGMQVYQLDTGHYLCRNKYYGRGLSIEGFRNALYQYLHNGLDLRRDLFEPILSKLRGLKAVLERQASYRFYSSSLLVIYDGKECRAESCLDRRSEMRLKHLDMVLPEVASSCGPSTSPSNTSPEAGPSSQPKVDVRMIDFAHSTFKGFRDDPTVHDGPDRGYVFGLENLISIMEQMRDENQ
#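 ADP-Glo luminescence measures ADP made by human IP6K1 during a 2 h RT reaction with ATP/IP6 (mix at 1.3 mM/130 uM); top library doses 57.5 and 19.1 uM final.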
# HEK293 viab = counter-screen for SNCA expression inhibitors: cell viability. Potency, µM (titrated, usually from 57.1 µM), inactives show at the top dose activity change, negative = cytotoxicity, hits mostly cytotoxic. HEK-293-SNCA-luc viability, GF-AFC fluorescence, 24 h. 150,000 compounds, 0.12% hits. AID 1671193;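 further: potency means the concentration at half of the fitted maximal effect; 0% = DMSO-treated cells and -100% = medium-only wells without cells; nearly all actives have a fitted effect of over 30% in size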
#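 HEK-293-SNCA-luc cells (1500/well) plated 24 h, then exposed 24 h to a dilution series; GF-AFC added 30 min at 37C, fluorescence 405/540 nm; normalised to medium-only and DMSO wells, Hill fit.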
# KDM5B inh = KDM5B demethylase inhibition. 220,000 compounds, 2.6% hits. Potency, µM (top dose mostly 57.7 µM), actives largely listed as inhibitors. KDM5B demethylase, FDH-coupled NADH fluorescence (FDH is formaldehyde dehydrogenase). AID 1347165. Q9UGL1; further: potency means the concentration at half of the fitted maximal effect; 0% is about no effect; nearly all actives have a fitted effect of over 70% in size
#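 Inhibition is measured as reduced NADH fluorescence generation from FDH coupling to formaldehyde release. Truncated KDM5BΔAP at 200 nM final acts on H3K4me3 peptide (12.5 µM in substrate mix) in pH 7.5 HEPES buffer with Tween-20, 30 min, room temperature.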
# Numbers without * were called inactive; i = inactive; ? = inconclusive; . = no result given; ! = not active in a repeat; [ ] = another dose, or the depositor's remark. An excerpt weighted towards active compounds, which were near 2.8% of everything screened. Unless noted, the call rests on the fitted dose curve; in most records, active means well fitted curve in the direction sought with a large enough effect; inconclusive means small, poorly fitted or top-dose-only effect, or another doubt; inactive means no such curve, though single readings can be large; an effect the other way counts as inactive or inconclusive.
SMILES,SNCA expr inhib,IP6K1 inh,HEK293 viab,KDM5B inh
Cc1cccc(CSc2nnc(CCCCCN)o2)c1,14µM*,-18,7%,i
COCc1ccc2c(c1)c(OC(C)(C)C(=O)NC1CCC(O)CC1)nn2Cc1ccccc1 (configuration not stated),-2%,9,3%,25µM*
N#Cc1nc(COc2ccccc2F)oc1N1CCN(c2ccccc2)CC1,.,.,.,i
COc1nccnc1NC1CCN(C(=O)c2cnn3cccnc23)CC1,11%,-2,-2%,?
COCC(=O)Nc1ccc(-c2noc([C@@H]3CCCN3Cc3ccc(NC(C)=O)cc3)n2)cn1,2%,15,-3%,i
CCN1CC(C(=O)N2CCN(CCOc3ccccc3)CC2)CC1=O (configuration not stated),18%,-7,-6%,25µM*
CCc1nc(-c2c3n(c(=O)n(Cc4cc(=O)n5ccccc5n4)c2=O)CCCC3)no1,-24%,5,1%,22µM*
O=C(NC1CC1)c1ccc2cncn2c1,8%[87.6 µM],-1,-1%[87.6 µM],32µM*
CCOC(=O)C(=Cc1ccccc1)C(=O)OCC,.,.,.,i
Cc1ccc2c(n1)N(C)[C@H](CO)CCN(Cc1ccc(F)cc1)C2,8%[87.6 µM],-3,-6%[87.6 µM],35µM*
O=C(NCCC1=CCCCC1)c1cccnc1N1CC2CC(C1)[C@H]1CCCC(=O)N1C2 (some centres not stated),-15%,14,-23%,28µM*
O=C(CC[C@@H]1CNC(=O)[C@@H]2C[C@H](NC(=O)c3cccc(F)c3)CN12)NCc1ccc(F)cc1,-2%,-1,-3%,i
c1ccc(Cc2noc(-c3nc(-c4ccc5c(c4)OCO5)no3)n2)cc1,19%,-13,-8%,35µM*
CN(CC(=O)Nc1ccc(Cl)cc1)C(=O)c1cccc(S(=O)(=O)NCC2CCCO2)c1 (configuration not stated),.,.,.,i
COc1ccccc1OCCNC(=O)C1CCN(c2cc(C(F)(F)F)nc(C)n2)CC1,-15%,7,-2%,i
COC1CCCN(c2ccc(C(=O)NCCCn3ccnc3C(C)C)cn2)C1 (configuration not stated),7%,3,-8%,?
CCOC(=O)[C@@H]1[C@@H](OC)C(=O)N(Cc2ccccc2)C12CCN(C(=O)C1CC1)CC2,.,13,.,.
Cc1cccc(C(=O)NCCc2sc(-c3ccccc3)nc2C)c1,73%,-4,5%,?
COc1cccc(NC(=O)c2ccc3c(c2)NC(C)(COc2cccnc2)CO3)c1 (configuration not stated),-25%[87.6 µM],-9,?,?
O=C(NCc1nnc2ccc(-c3ccccc3)nn12)c1ccccc1F,27%,15,-12%,28µM*
COc1cccc(CC(=O)NCc2nnc3c(-c4nc(C)no4)cccn23)c1,-6%,5,5%,18µM*
CN(C)c1cccc(C(=O)Nc2ncc(-c3cnn(C)c3)c3c2OCC3)c1,2%[87.6 µM],-5,-5%[87.6 µM],i
COCCNc1nc(-c2ccc(C(=O)N(C)C)cc2)nc2ccccc12,2%,.,-3%,.
CN(C)[C@H]1CCCCN(C(=O)CCc2ccc(-c3ccc(Cl)cc3)[nH]2)C1,17%,-7,-19%,32µM*
CCCCCCCCCCCCCCCCCC(=O)O,-41%[25.6 µM],-7,-3%[23.9 µM],.
SMILES,SNCA expr inhib,IP6K1 inh,HEK293 viab,KDM5B inh
Cc1cn2nc(C(=O)Nc3ccc(F)c(C)c3)cc2c(N2CCSCC2)n1,-15%,-5,-17%,32µM*
CC(=O)c1c(C)nn(CCC(=O)N[C@@H]2CCNC[C@H]2O)c1C,-7%,21,-1%,i
COc1ccc(-c2cc3c(=O)n(CCNC(=O)c4cccc(OC)c4OC)ccn3n2)cc1,-3%,-5,-20%,25µM*
CN(C)C[C@@H]1CN(c2ncccn2)C[C@H]1NC(=O)c1cnco1,-25%,2,-10%,32µM*
CC(C)c1noc(-c2ccn3c(CNC(=O)c4ccco4)nnc3c2)n1,-19%,3,-20%,28µM*
C[S+](=O)([O-])CCn1ncc2cc(OCC3CCN(c4ncccn4)CC3)ccc21,?,5,-1%[87.6 µM],35µM*
CCOC(=O)c1oc2cc(OC)ccc2c(=O)c1-c1ccc(Br)cc1,.,.,.,i
CCCCn1cnc2cccnc21,-14%[87.6 µM],9,-41%[87.6 µM],i
Cc1noc(C)c1-c1cnc2[nH]cc(CC(N)=O)c2c1,81%[87.6 µM],-23,-6%[87.6 µM],32µM*
O=C(NCC1Cn2cccc2CN1Cc1ccccc1)NC1CCCCC1 (configuration not stated),-2%,7,11%,28µM*
COc1ccc(CCN(C)C2CCCN(c3ncccc3C#N)C2)cc1OC (configuration not stated),-21%,25,-21%,25µM*
O=C(NCc1ccncc1)c1nc(-c2cccnc2)c2cnccn12,9%,-11,8%,?
COc1ccc(OC)c(NC(=O)c2cc(=O)c3c(C)cc(C)cc3o2)c1,?,-12,-11%,i
CC(=O)N1CCC(N2CC[C@@H](CO)N(C)c3nc(C)ccc3C2)CC1,3%[87.6 µM],-7,2%[87.6 µM],32µM*
Cc1cccc(CC(=O)N2CCC(Nc3cccn4ncnc34)CC2)c1,17%,11,-3%,?
Cc1ccccc1-c1nc(N2CCOCC2)cc2c1CN(Cc1cnn(C)c1)C2=O,-9%[87.6 µM],3,-10%[87.6 µM],40µM*
CCOc1ccccc1CN1CCC2(CCN(CCC(C)C)CC2)Oc2ccccc21,-9%,-3,?,?
O=C(N[C@H]1CO[C@H]2[C@@H]1OC[C@@H]2Nc1nccc(-c2ccc(-c3ccccc3)cc2)n1)c1ccccc1,-19%,-2,-23%,?
COCCCN(C(=O)Cc1ccc(S(=O)(=O)N2CCOCC2)s1)c1c(N)n(Cc2ccccc2)c(=O)[nH]c1=O,.,.,.,i
COc1cc(SC)ccc1C(=O)N[C@H]1C[C@H]2C(=O)Nc3ccc(-c4ccc5c(c4)OCO5)cc3C(=O)N2C1,-18%,-1,-2%,32µM*
CCOc1ccc(CNC(=O)C2CCCN(c3nn4cc(-c5ccc(F)cc5)nc4s3)C2)cc1 (configuration not stated),81%,1,5%,i

# Source: PubChem BioAssay
